Several values for one entry are separate records, joined by “and”; a condition that tells them apart may be missing. Equal entries are not always repeated. For part of these data: Measured potencies and affinities stand elsewhere. Activity calls are given as the source filed them.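 How the source made its calls, unless noted: active means thallium flux through the channel raised or lowered by more than 3 SD from vehicle-only wells, actives on both sides; inactive means the rest.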
How the values were obtained:
[1] = polyglutamine-triggered caspase-3 activation inhibitors, cell-based (AID 1583); conditions: polyglutamine-induced caspase-3 activation, cell assay; stronger effect = higher value;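 tested at 10 µM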
[2] = suppressors of polyQ aggregation in yeast, 75Q-TubU reporter (AID 1593); conditions: Yeast 75Q polyglutamine aggregation reporter
[3] = inhibitors of mitochondrial cytochrome c release, biochemical, purified mitochondria (AID 1603); conditions: stronger effect = lower value;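 further: mouse liver mitochondria challenged with calcium chloride; signal normalized to the plate average as 100%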
[4] = inhibitors of polyQ protein aggregation (AID 1604); conditions: polyglutamine-induced protein aggregation inhibition assay; stronger effect = higher value; tested at 2.5 µM
[5] = enhancers of glutamate uptake in motor neurons, MN-1 cell line (AID 1612); conditions: MN-1 motor neuron cells, stronger effect = higher value;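 further: tested at 1 µM final; 0% = mean of DMSO vehicle wells on each plate; positive means more glutamate uptake than control and negative means less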
[6] = suppressors of polyglutamine aggregation in yeast, 75Q-TubH (AID 1616); conditions: S. cerevisiae 75Q-TubH polyglutamine aggregation suppression; stronger effect = higher value
[7] = Cy5 fluorescence interference with SSB-bound oligo, artefact control for HCV NS3 helicase inhibitor project, biochemical, NIH Clinical Collection, E. coli SSB (AID 743268; call rule not given here)
[8] = test system: Hepatitis C virus NS3 helicase; experiment: HCV NS3 helicase inhibitors, primary screen, biochemical, fluorescence polarization, NIH Clinical Collection (AID 743270; call rule not given here); conditions: NS3 helicase binding to Cy5-dT15 DNA, stronger effect = higher value, concentration not given here
[9] = target: Single-stranded DNA-binding protein (Escherichia coli (strain K12)) (UniProt P0AGE0); experiment: E. coli SSB displacement from DNA, counter-screen for HCV NS3 helicase inhibitor project, biochemical, fluorescence polarization, NIH Clinical Collection (AID 743271; in the data active means inhibition above about 28%); conditions: stronger effect = higher value, concentration not given here
[10] = fluorescence interference in NS3h assay format, artefact control for HCV NS3 helicase inhibitor project, biochemical, NIH Clinical Collection (AID 743272; call rule not given here;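 further: HCV NS3 helicase with a Cy5 labelled single stranded DNA probe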); conditions: fluorescence interference counterscreen, stronger effect = lower value
F380Y/beta4 = experiment: modulators of BK channel variants, profiling panel, selectivity assay, cell-based, U2OS BacMam, thallium flux, beta subunits (AID 1259406); conditions: at 30 µM;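 further: initial slope of Thallos dye fluorescence rise after thallium is added; log ratio against the mean of 0.3% DMSO vehicle wells on the same plate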
[11] = target: Calcium-activated potassium channel subunit alpha-1 (Homo sapiens) + Leucine-rich repeat-containing protein 26 (Homo sapiens) (UniProt Q12791+Q2I0M4); experiment: as above; conditions: F380Y/Slo1WT/gamma1, at 30 µM
Calcium-activated potassium channel subunit alpha-1 (Homo sapiens) + Leucine-rich repeat-containing protein 26 (Homo sapiens), sequence (Q2I0M4 whole entry, looked up, one chain of several): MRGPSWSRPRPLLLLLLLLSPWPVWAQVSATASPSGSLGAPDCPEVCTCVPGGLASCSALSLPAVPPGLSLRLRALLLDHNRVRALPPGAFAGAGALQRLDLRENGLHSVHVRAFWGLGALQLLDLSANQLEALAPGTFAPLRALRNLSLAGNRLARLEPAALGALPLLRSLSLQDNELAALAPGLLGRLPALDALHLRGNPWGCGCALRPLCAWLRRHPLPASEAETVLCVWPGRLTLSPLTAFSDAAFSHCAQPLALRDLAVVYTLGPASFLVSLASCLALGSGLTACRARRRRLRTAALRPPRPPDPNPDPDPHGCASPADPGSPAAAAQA

R275C = experiment: as above; conditions: at 30 µM
R275C/beta1 = experiment: as above; conditions: at 30 µM
R275C/beta2Delta = experiment: as above; conditions: at 30 µM
R275C/beta4 = experiment: as above; conditions: at 30 µM
R275C/Slo1WT/beta2 = experiment: as above; conditions: at 30 µM
[12] = rescue of polyQ-huntingtin neuronal dysfunction in worms, whole organism, C. elegans mechanosensory neurons, N-terminal huntingtin (AID 1599); conditions: touch response, stronger effect = higher value
[13] = viability rescue of complex I mutant cybrids, primary screen, cell-based, galactose medium, ATP luminescence (AID 1645843;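 active means z-score of at least 1.8 in each of two replicates, scored against plate mean and spread of sample wells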;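 further: positive z means more ATP and so rescue of galactose-driven cybrid death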); conditions: complex I mutant cybrid cells, 72 h, stronger effect = higher value

Row | Structure (SMILES) | inhibition [1] [%] | score [2] | cytochrome c release ratio [3] | inhibition of aggregation [4] [%] | glutamate uptake change [5] [%] | aggregation suppression score [6] | fluorescence ratio [7] | inhibition [8] | inhibition [9] | fluorescence ratio [10] | log fold change Tl+ flux (F380Y/beta4) | log fold change Tl+ flux [11] | log fold change Tl+ flux (R275C) | log fold change Tl+ flux (R275C/beta1) | log fold change Tl+ flux (R275C/beta2Delta) | log fold change Tl+ flux (R275C/beta4) | log fold change Tl+ flux (R275C/Slo1WT/beta2) | rescue above control [12] | z-score [13]
1 | COc1ccc(Cl)cc1C(=O)NCCc1ccc(S(=O)(=O)NC(=O)NC2CCCCC2)cc1 | 0.35 | -0.18 | 1.09 | 45 | 34.4 | 1.07 | 0.97 (inactive) | -2.27% (inactive) | 1.05% (inactive) | 0.97 (inactive) | 0.115 (active) | 0.0583 (inactive) | 0.027 (inactive) | 0.142 (active) | 0.0874 (inactive) | 0.162 (active) | 0.00644 (inactive) | – | –
2 | CC(=O)CC(c1ccccc1)c1c(O)c2ccccc2oc1=O (stereo unspecified) | 17 | 0.72 | 1.4 | 68.5 | -2.55 | 0.635 | 1 (inactive) | -2.27% (inactive) | -3.53% (inactive) | 0.99 (inactive) | 0.0212 (inactive) | -0.00524 (inactive) | 0.00879 (inactive) | -0.0262 (inactive) | 0.0436 (inactive) | -0.00201 (inactive) | 0.0306 (inactive) | -6.3 | 2.31 (active)
3 | COCCOC(=O)C1=C(C)NC(C)=C(C(=O)OC(C)C)C1c1cccc([N+](=O)[O-])c1 (stereo unspecified) | – | – | – | – | – | – | 0.87 (inactive) | 6.77% (inactive) | 15.3% (inactive) | 0.92 (inactive) | -0.126 (active) | 0.0377 (inactive) | -0.000869 (inactive) | -0.0169 (inactive) | -0.0566 (inactive) | -0.0265 (inactive) | -0.0323 (inactive) | – | –
4 | O=c1[nH]cnc2[nH]ncc12 | 14.4 | 1.09 | 0.77 | 60.9 | -7.44 | 1.87 | 1.02 (inactive) | -5% (inactive) | -3.53% (inactive) | 0.99 (inactive) | 0.00785 (inactive) | 0.0214 (inactive) | 0.00104 (inactive) | 0.0222 (inactive) | 0.0262 (inactive) | 0.0379 (inactive) | 0.0394 (inactive) | 2.94 | 0.315 (inactive) and -0.255 (inactive)
5 | CC(C)Cc1ccc(C(C)C(=O)O)cc1 (stereo unspecified) | -4.83 | 0.01 | 0.94 | 47.1 | 16.3 | -0.00282 | – | – | – | – | 0.0254 (inactive) | -0.0267 (inactive) | 0.00709 (inactive) | -0.00083 (inactive) | -0.00841 (inactive) | -0.0471 (inactive) | 0.0328 (inactive) | 11.4 | 0.975 (inactive) and -0.01 (inactive) and 0.46 (inactive)
